Assay outcomes (PubChem BioAssay)
An excerpt weighted towards active compounds, which were near 2.2% of everything screened.
ATXN2 expr inh – Primary qHTS for Inhibitors of ATXN expression; 360,000 compounds, 0.72% hits; HEK-293 ATXN2-luciferase reporter, luminescence, 24 h; Potency, µM (highest dose often 57 µM), for inactives: top-dose activity change, negative = inhibition, most hits filed as inhibitors; further: potency means the concentration at half of the fitted maximal effect; on the % scale 0 is the no-effect control and ±100 the full control effect; nearly all actives have a fitted effect of over 55% in size
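ATXN2-luciferase reporter cells (luciferase flanked by upstream and downstream ATXN2 gene portions) were treated 24 h at 37 °C with compounds at up to 57 uM. SteadyGlo luminescence gave expression; GF-AFC fluorescence gave viability.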
ATXN viability – Viability Counterscreen for Primary qHTS for Inhibitors of ATXN expression; S2 cells (HEK-293 line with an ATXN2-luciferase reporter) viability, CellTiter-Fluor protease fluorescence, 24 h; Potency, µM (top dose mostly 56.7 µM), most hits filed as cytotoxic; 400,000 compounds, 0.49% hits; AID 651635, 2014; further: potency means the concentration at half of the fitted maximal effect; nearly all actives have a fitted effect of over 40% in size
HepG2 viability – qHTS for Inhibitors of TGF-b: Cytotox Counterscreen; HepG2 CAGA-GFP viability, ATP luminescence, 18 h; Potency, µM (top dose mostly 46.1 µM), without a hit: at the top dose activity change, negative = cytotoxicity, usual class: cytotoxic; 410,000 compounds, 0.76% hits; AID 588856, 2011; further: potency means the concentration at half of the fitted maximal effect
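CellTiter-Glo luminescence gave cytotoxicity after 18 hours at 37 degrees C. The cells were HepG2 CAGA-GFP in 1% FBS DMEM, stimulated with 500 pg/mL TGF-beta after compound addition. %Activity was normalised to no-cell wells (complete cell-killing) and DMSO (no toxicity), and curves were fitted and classified.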
TGFb SMAD3 inh – qHTS for Inhibitors of TGF-b; AID 588855, 2011; HepG2 CAGA-GFP TGF-b/SMAD3 reporter, GFP fluorescence, 18 h; TGF-beta stimulated, 500 pg/mL final; 410,000 compounds, 1.2% hits; Potency, µM (series often up to 46.1 µM), for inactives: at the highest dose activity, negative = inhibition, most hits filed as inhibitors; further: potency means the concentration at half of the fitted maximal effect; on the % scale 0 is the no-effect control and ±100 the full control effect; nearly all actives have a fitted effect of over 65% in size
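Smad-responsive CAGA-GFP expression was quantified in HEPG2 cells exposed to compounds and 500 pg/mL final TGF-beta for 18 h at 37 degrees C; unstimulated wells defined full inhibition.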
LDHA inh – qHTS assay for inhibitors of human lactate dehydrogenase; L-lactate dehydrogenase A chain (Homo sapiens), P00338; purified LDHA, NADH/diaphorase-resazurin fluorescence; active compounds read low; activity change, % (values are at about 110 or 230 µM); 480,000 compounds, 0.15% hits; AID 1347041, 2019; in the data active means activity change below about -30%; inconclusive means mostly about -25% to -30%;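 further: plate controls were DMSO wells for no effect and wells without enzyme for full effect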
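Remaining NADH was detected by diaphorase (0.133 mg/mL) converting 37 µM resazurin to fluorescent resorufin, read at 0 and 20 minutes. The preceding 5-minute room-temperature reaction used 2 nM LDHA, 0.2 mM sodium pyruvate and 0.06 mM NADH at pH 7.4.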
mIDH1 inhibitor – qHTS for Inhibitors of mutant isocitrate dehydrogenase 1 (IDH1): qHTS. 390,000 compounds, 0.093% hits. IDH1-R132H enzyme, NADPH consumption, diaphorase/resazurin fluorescence. Isocitrate dehydrogenase [NADP] cytoplasmic (Homo sapiens), O75874. Potency, µM (titrated, usually from 76.6 µM), for inactives: at the top dose activity change, negative = inhibition, usual class: inhibitors. AID 602179, 2012; further: potency means the concentration at half of the fitted maximal effect; on the % scale 0 is the no-effect control and ±100 the full control effect; nearly all actives have a fitted effect of over 65% in size
Target sequence (O75874 whole entry R132H, stated change not applied): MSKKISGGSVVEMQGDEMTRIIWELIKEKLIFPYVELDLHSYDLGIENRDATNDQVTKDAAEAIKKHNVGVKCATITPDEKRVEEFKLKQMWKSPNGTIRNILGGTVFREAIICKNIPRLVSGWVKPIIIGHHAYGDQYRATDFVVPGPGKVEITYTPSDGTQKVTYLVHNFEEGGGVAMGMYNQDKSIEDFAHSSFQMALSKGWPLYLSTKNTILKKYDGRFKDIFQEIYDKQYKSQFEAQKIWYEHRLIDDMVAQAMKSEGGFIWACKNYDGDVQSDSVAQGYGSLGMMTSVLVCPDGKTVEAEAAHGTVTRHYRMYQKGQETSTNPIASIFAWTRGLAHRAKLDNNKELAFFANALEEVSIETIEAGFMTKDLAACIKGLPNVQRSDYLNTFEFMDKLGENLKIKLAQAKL
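IDH1-R132H (0.5 ug/mL dispensed) in pH 7.5 Tris buffer was preincubated 30 min with compound, then given a substrate mix of 0.016 mM NADPH and 2 mM alpha-KG for 80 min at room temperature; remaining NADPH was read by diaphorase/resazurin fluorescence.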
Active calls of the source: *; i = inactive; ? = inconclusive; · = no result given; ! = a repeat was not active. Unless noted, the call rests on the fitted dose curve; in most records, active means well fitted curve in the direction sought with a large enough effect; inconclusive means small, poorly fitted or top-dose-only effect, or another doubt; inactive means no such curve, though single readings can be large; an effect the other way counts as inactive or inconclusive.

SMILES | ATXN2 expr inh | ATXN viability | HepG2 viability | TGFb SMAD3 inh | LDHA inh | mIDH1 inhibitor
COc1ccc(Br)cc1CN1CCCCCCC1 | -10.4% | i | -1.1% | 11.7% | -30.4* | 6.0%
CCN(CC)C(=O)[C@H]1CC(CC(=O)NC/C=C(\C)CCC=C(C)C)C(=O)N2CCc3c([nH]c4ccc(OC)cc34)[C@]12C (some centres not stated) | ? | 25.1µM* | -94.5% | 11.2µM* | 4.2 | 1.6%
COc1cccc(Nc2c([N+](=O)[O-])cncc2[N+](=O)[O-])c1 | -18.5% | ? | -28.7% | ? | 3.3 | 4.9%
O=C(CCS(=O)(=O)Cc1ccc(Cl)cc1)NCCCN1CCOCC1 | 5.4% | i | -1.7% | 16.9% | -7.1 | 3.7%
COc1ccccc1NC(=O)c1ccc(CN2CCOCC2)cc1 | 1.0% | i | -1.0% | -0.9% | -1.7 | 5.7%
Cc1ccc(-c2nc(=Nc3c(C)cc(C)cc3C)sn2-c2ccccc2)cc1 | · | · | -29.1% | 5.62µM* | -5.4 | ·
Cc1ccccc1-c1nc(CS(=O)(=O)CC(=O)NCCc2ccccc2)c(C)o1 | -6.3% | i | -13.7% | 14.1µM* | -1.6 | 9.1%
CCCCc1oc2ccccc2c1C(=O)c1cc(I)c(OCCN(CC)CC)c(I)c1 | 28.2µM*! | · | -35.2% | 21.4% | -3.5 | 6.9%
C=CC(C)(C)c1c2occc2c(O)c2ccc(=O)oc12 | -24.5% | ? | -25.5% | ? | 3.2 | 13.2%
CC(=O)Nc1sc(/C(C#N)=C\c2cccc(Cl)c2)nc1-c1ccc(C)cc1 | -6.9% | · | -22.3% | 62.8% | 2.3 | -2.1%
CCOc1ccccc1NC(=O)c1c(NCc2sccc2C)sc2c1CCC(C)C2 (configuration not stated) | · | · | -34.7% | · | 4.1 | ·
O=C(Nc1cccc2cccnc12)c1c(Cl)cc(Cl)cc1Cl | · | · | 7.0% | 3.8% | -2.9 | ·
CCCn1cc(CN2CCC(n3nccc3NC(=O)C(OC)c3ccccc3)CC2)c(C)n1 (configuration not stated) | 6.1% | i | -2.5% | 2.5% | -15.7 | 15.1%
Cc1ccc(-c2ccc(CN3C(CC(C)C)C(=O)N(Cc4cn(CCC5OCCO5)nn4)CCS3(=O)=O)cc2)cc1 (configuration not stated) | 25.1µM* | 35.5µM* | 11.2µM* | 22.4µM* | -1.3 | -20.3%
Nc1nc(Cl)cc(N2CCC(c3cc(-c4ccc(Cl)cc4)n[nH]3)CC2)n1 | 25.1µM* | ? | 11.2µM* | 11.2µM* | 8.2 | 6.3%
CN1/C(=C/c2cc[n+](C)c3ccccc23)C=Cc2ccccc21 | 3.77µM* | ? | -16.7% | ? | -0.3 | 19.6%
COc1cc(/C=N/Nc2snc(SC)c2C#N)cc(OC)c1OC | 3.16µM* | ? | -24.9% | ? | 3.6 | 6.1%
COc1cc2c(Oc3ccc(-c4cnc(Nc5ccc(F)cc5)n(C)c4=O)cc3F)ccnc2cc1OCCCN1CCOCC1 | 24.3µM* | · | · | · | · | ·
O=C(O)CC(Cc1ccccc1)c1ccc2c(c1)OCO2 (configuration not stated) | -2.8% | i | -27.3% | -2.5% | -6.7 | -3.3%
CC(NC(=O)CSc1ccc2ccccc2n1)C1CC1 (configuration not stated) | · | · | · | · | 4.9 | ·
Oc1c(CN2CCc3ccccc3C2)cc(Cl)c2cccnc12 | 5.62µM* | 3.98µM* | -56.5% | 5.62µM* | 20.2 | 12.7%
CC(=O)c1c(-c2ccccc2)[nH]c2ccccc12 | -34.2% | ? | -20.9% | -0.7% | -7.3 | 14.8%
COc1cccc(CNC(=O)CN(c2ccc(C(C)C)cc2)S(=O)(=O)c2c(C)n[nH]c2C)c1 | ? | ? | -3.2% | 15.8µM* | 0.7 | -13.9%
Cc1ccc(C(=O)CSc2nnnn2Cc2ccccc2)cc1C | 2.7% | ? | -0.6% | 2.3% | 0.2 | 7.5%
Cc1ccc(S(=O)(=O)NCc2ccncc2)c(C)c1C | -20.9% | i | -12.0% | -8.8% | -10.1 | -6.0%
SMILES | ATXN2 expr inh | ATXN viability | HepG2 viability | TGFb SMAD3 inh | LDHA inh | mIDH1 inhibitor
Cc1c(C)c2ccc(OC(C)C(=O)NCCCn3ccnc3)c(C)c2oc1=O (configuration not stated) | 2.0% | i | 3.0% | 5.9% | -0.2 | 1.4%
O=C(NC1CC1)C1CCN(Cc2cnn(-c3ccccc3)c2-n2cccc2)CC1 | · | · | 22.4µM* | -21.8% | 0.0 | 5.7%
CNc1nc(SCc2ccc(C)cc2)nc2c1CCCC2 | -12.1% | i | -4.2% | 15.8µM* | -1.6 | 11.9%
Cn1c2ccccc2c2c(C(=O)O)cn(C3CCCC3)c(=O)c21 | -19.6% | i | -20.5% | ? | -3.1 | 10.0%
Cn1cc(S(=O)(=O)N2CCC(C(=O)Nc3cccc(F)c3)CC2)cc1C(N)=O | · | · | · | · | -30.3* | ·
Cc1ccc(CNc2ccc3c(c2)OCO3)cc1 | 31.7% | i | 12.6µM* | -0.8% | 26.1 | 14.7%
Nc1ccc(N2CCOCC2)c2nonc12 | · | ? | -10.9% | ? | 17.3 | 9.8%
CCOC(=O)/C(=C\c1cccc(O)c1)c1nc2sc(C)c(C)c2c(=O)[nH]1 | 15.8µM* | ? | -60.9% | ? | 3.8 | -2.0%
Cc1ccc(CNC(=O)COC(=O)c2cnccn2)cc1 | 2.1% | i | 1.2% | 3.5% | 2.4 | 2.6%
CC(C)C(=O)NC(=S)Nc1ccccc1C(F)(F)F | -1.3% | ? | -25.6% | 18.0% | 1.8 | 2.6%
S=C(NCc1ccccc1)C(=S)NCc1ccccc1 | 13.6% | ? | -11.2% | -5.1% | -5.3 | 1.0%
COc1ccc(-c2cc(C3CCN(c4cc(Cl)nc(N)n4)CC3)[nH]n2)cc1 | ? | ? | -29.5% | ? | -2.5 | 0.8%
COc1ccc(/C=N/Nc2cc(C)nc(NS(=O)(=O)c3ccc(C)cc3)n2)cc1 | -3.6% | i | -46.4% | 12.6µM* | -1.6 | -4.9%
CCSc1nsc(NC(=O)Nc2cccc(OC)c2)n1 | -27.4% | i | -30.3% | 22.4µM* | -0.7 | -6.9%
COC(=O)c1cc(C)nc2c1C(=O)C(=O)C=C2N1CCOCC1 | 3.55µM* | 3.16µM* | 5.01µM* | 4.47µM* | 6.2 | 25.5%
COC(=O)C1=C(Cn2cnc3ccccc32)NC(=O)NC1c1cc(C)ccc1C (configuration not stated) | -7.4% | i | -15.5% | 10.4% | 0.2 | -3.4%
